The panel holds about 83,000 compounds, 20% with a hit somewhere; the sample as a whole holds those more often.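 96-well plates, one dose, 48 hours. Percent growth reported; active if below 10.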 Unmarked numbers belong to inactive results. Activity calls are given as the source filed them.
System: HCC-2998 colon
Assay: NCI-60 one-dose screen, 48 h (100 = growth as untreated, 0 = no growth, -100 = all killed)
Details: 10 µM unless noted

For `O=C(CC12CC3CC(CC(C3)C1)C2)NCCOCCOCCNC(=O)c1cc2c(o1)C(=O)c1ccccc1C2=O`, the growth was -86.9% (active).
`CCCCCCCCc1cc[n+](CC(=O)c2ccc(Br)cc2)cc1` was tested, and the growth was -67.4% (active).
`CC/C=C/[C@@H]1C=C[C@@H]2CCC[C@H]2[C@@H]1CC[C@H](O)[C@H](C)N` was tested, and the growth was -88.6% (active).
For `O=[N+]([O-])c1ccc2[nH]cc(-c3c4ccsc4cc4[nH]c5ccc([N+](=O)[O-])cc5c34)c2c1`, the growth was 7.3% (active).
For `C=C(C=O)C1CCC2(C(=O)O)CCC3(C)C(CCC4C5(C)CCC(O)C(C)(C)C5CCC43C)C12` (stereo not given), the growth was -85.2% (active).
`CCN(CC)CC(O)CNc1c2ccc(Cl)cc2nc2ccc(OC)cc12` (stereo not given) was tested, and the growth was -92.2% (active).
For `C/C(Cc1ccc(Cl)cc1)=C(/c1ccc(Cl)cc1)c1ccc(OCCN(C)C)cc1`, the growth was 1.6% (active).
With `Cc1cnc(Nc2ccc(N3CCN(C)CC3)cc2)nc1Nc1ccc(Cl)c(NS(=O)(=O)C(C)(C)C)c1` the growth was -48.1% (active).
With `O=C1CCC(N2C(=O)c3cccc(NCCCC4CCN(CCNC(=O)c5cc6c(o5)C(=O)c5ccccc5C6=O)CC4)c3C2=O)C(=O)N1` (stereo not given) the growth was -96% (active).

Going from `CCN(CC)CCCNC(=O)c1ccc(N)cc1` to `Cc1ccc(NC(=O)C(Cl)Cl)cc1`, the growth falls from 126% to 115%.

Going from `N#Cc1c(NC(=O)c2ccc(Br)cc2)sc2c1CCCC2` to `N#Cc1c(NC(=O)c2cccc(C(F)(F)F)c2)sc2c1CCC(=O)C2`, the growth falls from 68.6% to 27.2%.

Compared with `Cc1nc(Nc2ccc(N)cc2)c2ccccc2n1`, `Nc1c(-c2nc3ccc(Br)cc3c(=O)[nH]2)nnn1-c1ccccc1` is lower in growth: 104% for the first, 80.6% for the second.

First: CCCCN(Cc1ccc(C(=O)NO)cc1)C(=O)Nc1ccc(OCCCCCCCCCn2cc(CCCCC(=O)N[C@H](C(=O)N3C[C@H](O)C[C@H]3C(=O)NCc3ccc(-c4scnc4C)cc3)C(C)(C)C)nn2)cc1
Second: COc1ccc(-n2nnc(C(=O)NCCc3c[nH]c4ccc(F)cc34)c2C)cc1
The growth of the first is lower: 57.2% for the first, 106% for the second.

First: COc1ccc(OC)c(/C=C2\COc3ccc(O)cc3C2=O)c1
Second: Cc1ccc2c(n1)C(=O)C(Oc1ccc(F)cc1)=CC2=O
The growth of the first is higher: 112% for the first, 108% for the second.

First: CCOC(=O)C1=C(C)NC(SCc2nnc(-c3ccc(Cl)cc3)o2)=NC1c1ccc(Cl)cc1Cl (stereo not given)
Second: Cc1ccc(-n2nnc(C3=NCCc4c3[nH]c3ccc(Cl)cc43)c2C)cc1
The growth of the first is higher: 84.5% for the first, 75.5% for the second.

Compared with `O[C@H]1CO[C@H]2[C@@H]1OC[C@@H]2Oc1ccc(Nc2ccnc(Nc3ccc(O[C@H]4CO[C@H]5[C@@H]4OC[C@@H]5O)c(Cl)c3)n2)cc1Cl`, `O[C@H]1CO[C@H]2[C@@H]1OC[C@@H]2Oc1ccc(Nc2nc(Nc3ccc(F)c(Cl)c3)ncc2F)cc1Cl` is higher in growth: 17.1% for the first, 101% for the second.

First: CC(=O)Nc1ccc2c(c1)Cc1c(F)cccc1-2
Second: CNC(=O)c1cc(Oc2ccc3nc(Nc4cc(Cl)cc(Cl)c4)ccc3c2)ccn1
The growth of the first is higher: 94.2% for the first, 74.5% for the second.

Going from `O=C1c2cccc3c(-c4ccc(-c5nc6c7ccccc7c7ccccc7c6[nH]5)cc4)ccc(c23)C(=O)N1CCN1CCNCC1` to `CN1CCN(c2ccc3nc(/N=C/c4ccc5sc(-c6ccc([N+](=O)[O-])cc6)nc5c4)sc3c2)CC1`, the growth rises from 85.5% to 101%.

First: NC(=O)CC1(O)C=C(Br)C(=O)C(Br)=C1
Second: NS(=O)(=O)c1cn(-c2ncnc3nc[nH]c23)ccc1=O
The growth of the first is lower: 76.3% for the first, 107% for the second.

Compared with `C=C1C(=O)O[C@H]2[C@H]1CC/C(C(=O)NCCCCCCCCNC(=O)/C1=C/CC[C@@]3(C)O[C@H]3[C@H]3OC(=O)C(=C)[C@@H]3CC1)=C\CC[C@@]1(C)O[C@@H]21`, `C[C@@H]1CC[C@@H]2[C@@H]1[C@H](OC(=O)/C=C/c1ccccc1)[C@]1(C3CCCCC3)C[C@@H](NC(=O)CO)[C@@]2(C)O1` is lower in growth: 97.2% for the first, 95.4% for the second.

Going from `Cc1cc(-c2ccccc2)cc(SC#N)[n+]1[O-]` to `CSc1nc(N)c(CNC(C)c2ccccc2)c(=O)n1C` (stereo not given), the growth rises from 62% to 101%.

Going from `CCn1c(Sc2nnc(NC(=O)CSC(=S)N3CCCCC3)s2)nc2c1c(=O)n(C)c(=O)n2C` to `CC(=[N-])N1CCC[C@@H](Nc2c3ccccc3nc3ccccc23)C1.[Cl][Pt].[NH-]CCC[NH-]`, the growth falls from 81.9% to 49.7%.
